# Results as given in PubChem BioAssay (NCI).
# Several values for one entry are separate records, joined by “and”; a condition that tells them apart may be missing. Identical values can stand only once. This is part of a sample that, as a whole, favours compounds with a hit. Of some 83,000 tested, about 20% had one in any assay.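 Percent growth is the endpoint: 0 to 100 indicates growth inhibition (40 means 60% inhibition), 0 means no net growth, and negative values indicate cell death.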 Activity calls are given as the source filed them. Rule for the calls: active = growth percent below 10; inactive = the rest.
# System: MDA-MB-468 breast
# Assay: NCI-60 one-dose screen, 48 h (100 = growth as untreated, 0 = no growth, -100 = all killed)
# Settings: 10 µM unless noted
row,Compound,growth
1,COc1ccc(C/C(C)=C(\c2ccc(OCCN3CCOCC3)cc2)c2ccc(OC(=O)Cc3ccccc3)cc2)cc1,-33.4% (active)
2,O=NN1CCCCC1,106% (inactive)
3,CCCCCCCCCCOc1ccc(C(=O)Oc2ccc(CSP3(=O)OCC4OC(n5ccc(=O)[nH]c5=O)C(F)C4OP(=O)(O)OCC4OC(n5cnc6c(N)ncnc65)C(F)C4O3)cc2)cc1 (stereo not given),115% (inactive)
4,CCOC(=O)N1CC1,92.5% (inactive)
5,Cc1ccc(CNc2nc3ccc(OC/C(=C/F)CN)cc3o2)cn1,109% (inactive)
6,CNC(=O)Oc1ccccc1,101% (inactive)
7,CC12CC(=O)C3(SC#N)C(CCC4=CC(=O)CCC43C)C1CCC2=O (stereo not given),24.5% (inactive)
8,CCC(=O)C(CC(C)N1CCCCCC1)(c1ccccc1)c1ccccc1 (stereo not given),95.6% (inactive)
9,CC(=O)O[C@H]1C[C@@H]2OC3C=C(C)CCC3(C)[C@@]1(C)[C@@]21CO1 (stereo not given in full),-26.7% (active) and -40.4% (active)
10,CCCCCCCCCCCCCCCCCCn1cc[n+](C)c1,-42.3% (active) and -20.4% (active)
11,CCCCn1c(=O)c(C(=O)NCc2ccccc2Cl)c(O)c2ccccc21,70.6% (inactive)
12,CC[C@H](C)[C@H](NC(=O)c1ncccn1)C(=O)N(C)[C@H](C[C@@H](OC(C)=O)c1nc(C(=O)N[C@@H](Cc2ccccc2)C[C@H](C)C(=O)OC)cs1)C(C)C,23% (inactive)
13,C[C@@H]1CCC2[C@@H](C)[C@H](OC(=O)CCC(=O)NCCNC(=O)Cc3cc(=O)oc4cc(N(C)C)ccc34)O[C@@H]3O[C@]4(C)CC[C@@H]1C23OO4 (stereo not given in full),63.7% (inactive)
14,N#[N+]c1nc2nc(N)[nH]c(=O)c2[nH]1,100% (inactive)
15,COc1ccc(C2SCC(=O)Nc3c2c(C)nn3-c2nc3ccc(C)cc3s2)cc1O (stereo not given),23.4% (inactive)
16,COc1cc(C=C2c3ccccc3C(=O)c3ccccc32)ccc1OCCCCOc1cc2c(cc1OC)C(=O)N1CCCC1C=N2 (stereo not given),-75.4% (active)
17,COC(=O)[C@@H](NC(=O)c1cn(CCC2CCCCC2)c2ccccc12)C(C)(C)C,82.3% (inactive)
18,O=C(CC1(O)C(=O)N(Cc2ccccc2)c2ccc(Br)cc21)c1ccc(C(=O)NCC2CCC3(CC2)OOC2(CCCCC2)OO3)cc1 (stereo not given),27.9% (inactive)
19,COC(=O)[C@@H](C)C[C@H](Cc1ccccc1)NC(=O)c1csc([C@@H](C[C@H](C(C)C)N(C)C(=O)[C@@H](NC(=O)[C@H]2CCCCN2C)C2CC2)OC(C)=O)n1,0.846% (active)
20,CC(/C=N/N=C(N)N)=N\N=C(N)N,88.7% (inactive)

row,Compound,growth
1,CCN1C(=O)NC(=O)C(C)(N2C(=O)c3c(F)c(F)c(F)c(F)c3C2=O)C1=O (stereo not given),-6.73% (active)
2,CCC1([N+](=O)[O-])COP(=O)(NCc2cccnc2)OC1 (stereo not given),104% (inactive)
3,CC(=O)O[C@@H]1[C@@H]2O[C@H]2[C@@](C)(O)C(=O)[C@@H](C)C/C=C/[C@H]2[C@@H]3O[C@]3(C)[C@@H](C)C3[C@H](Cc4ccccc4)NC(=O)[C@@]312 (stereo not given in full),56.8% (inactive)
4,O=[N+]([O-])c1cc[n+]([O-])c2ccccc12,-60.4% (active)
5,Nc1ccc2c(c1)Cc1cc(N)ccc1-2,67.3% (inactive)
6,COC12CC3C4=CCOC5CC(=O)N6c7ccccc7C1(CCN2C4)C6C53 (stereo not given),102% (inactive)
7,NC(=O)C(Cl)Cl,103% (inactive)
8,O=C(CI)Nc1ccc(Br)cc1,79.1% (inactive)
9,CC[C@H](C)[C@H](NC(=O)[C@H]1CCCCN1C)C(=O)N(C)[C@H](C(=O)NC12CC(C(=O)N[C@@H](Cc3ccccc3)C[C@H](C)C(=O)OC)(C1)C2)C(C)C,116% (inactive)
10,CC1(C)N=C(N)N=C(N)N1c1ccc(CCC(=O)Nc2cccc(S(=O)(=O)F)c2)cc1,28% (inactive)
11,COc1ccc(N(CC(=O)NCCC[Te]c2ccccc2)C(=O)c2ccccc2)cc1,97.2% (inactive)
12,O=S1(=O)OCCO1,98.2% (inactive)
13,[Cl][Sn]([c]1ccccc1)([c]1ccccc1)[c]1ccccc1,-75% (active)
14,CC(C)(O)/C=C/C(=O)[C@](C)(O)[C@H]1[C@H](O)C[C@@]2(C)[C@H]3CC=C4[C@@H](C[C@H](O)C(=O)C4(C)C)[C@]3(C)C(=O)C[C@]12C,-23.4% (active)
15,CC1=CC(=Nc2ccc(N(CCCl)CCCl)cc2)C=C(C)C1=O,-66.3% (active)
16,CC(=O)ONc1ccc([N+](=O)[O-])c(C(F)(F)F)c1,118% (inactive)
17,CCOC(=O)C1(c2ccccc2)CCN(CC(=O)c2ccc(NC(C)=O)cc2)CC1,110% (inactive)
18,O=C(Nc1ccc([N+](=O)[O-])cc1)C(Cl)(Cl)Cl,96.5% (inactive)
19,COc1ccccc1/C=C/[N+](=O)[O-],22.6% (inactive)
20,CCN(CC)CCOc1c(C(C)C)cccc1C(C)C,88.1% (inactive)
